Sampled rows, rich in hits. Any-hit rate of the full collection: about 19%.
HepG2 viability = counter-screen for TGF-b inhibitors: cytotoxicity in HepG2 cells; Potency, µM (titrated, usually from 46.1 µM), inactives show at the highest dose activity change, negative = cytotoxicity, actives largely listed as cytotoxic; 0.76% of 410,000 active; HepG2 CAGA-GFP viability, ATP luminescence, 18 h; note: potency is the fitted concentration of half-maximal effect
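CellTiter-Glo luminescence gave cytotoxicity after 18 hours at 37 degrees C. The cells were HepG2 CAGA-GFP in 1% FBS DMEM, stimulated with 500 pg/mL TGF-beta after compound addition. %Activity was normalised to no-cell wells (complete cell-killing) and DMSO (no toxicity), and curves were fitted and classified.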
IL1B secr inh = inhibitors of inflammasome signaling (IL-1 beta secretion); THP-1 LPS/ATP IL-1B secretion, AlphaLISA, 16 h; stronger effect = lower value; activity change, % at 57.5 µM; 4.7% of 360,000 active; in the data active = activity change below about -50%; inconclusive = mostly about -30% to -49%; note: % is set by controls: 0 for no effect and ±100 for the full control effect
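Secreted IL-1B measured by AlphaLISA bead assay after 16 h compound exposure of THP-1 cells; compounds (final up to 57.5 uM) added 1 h before LPS (250 ng/mL) and ATP (1.25 mM) stimulation; lower signal means less secretion.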
TGFb SMAD3 inh = inhibitors of TGF-b signaling. 1.2% of 410,000 active. Potency, µM (top dose mostly 46.1 µM), without a hit: at the top dose activity, negative = inhibition, hits mostly inhibitors. HepG2 CAGA-GFP TGF-b/SMAD3 reporter, GFP fluorescence, 18 h; TGF-beta stimulated, 500 pg/mL final; note: potency is the fitted concentration of half-maximal effect; % is set by controls: 0 for no effect and ±100 for the full control effect; nearly all actives have a fitted effect of over 65% in size
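Smad-responsive CAGA-GFP expression was quantified in HEPG2 cells exposed to compounds and 500 pg/mL final TGF-beta for 18 h at 37 degrees C; unstimulated wells defined full inhibition.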
TDP1 cell CPT = DT40-hTDP1 cell growth loss with CPT. chicken DT40 Tdp1-/-;hTDP1 cells + 20 nM CPT, ATP luminescence, 48 h. Potency, µM (series often up to 46.2 µM), for the others: at the top dose activity change, negative = growth inhibition, most hits filed as inhibitors. 12% of 420,000 active; note: potency is the fitted concentration of half-maximal effect; % is set by controls: 0 for no effect and ±100 for the full control effect; nearly all actives have a fitted effect of over 55% in size
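Cell growth measured by CellTiter-Glo luminescence after a minimum 48 h, 37 C compound exposure with 20 nM CPT in Tdp1-knockout DT40 cells stably expressing hTDP1, seeded 400/well; qHTS titration format.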
TDP1 inh = inhibitors of human tyrosyl-DNA phosphodiesterase TDP1 | recombinant TDP1, AlphaScreen DNA substrate cleavage | Q9NUW8 | AID 485290 | Potency, µM (titrated, usually from 130 µM), for inactives: at the top dose activity change, negative = inhibition, actives largely listed as inhibitors | 0.28% of 350,000 active; note: potency is the fitted concentration of half-maximal effect; % is set by controls: 0 for no effect and ±100 for the full control effect; nearly all actives have a fitted effect of over 40% in size
Target sequence (Q9NUW8 whole entry, looked up): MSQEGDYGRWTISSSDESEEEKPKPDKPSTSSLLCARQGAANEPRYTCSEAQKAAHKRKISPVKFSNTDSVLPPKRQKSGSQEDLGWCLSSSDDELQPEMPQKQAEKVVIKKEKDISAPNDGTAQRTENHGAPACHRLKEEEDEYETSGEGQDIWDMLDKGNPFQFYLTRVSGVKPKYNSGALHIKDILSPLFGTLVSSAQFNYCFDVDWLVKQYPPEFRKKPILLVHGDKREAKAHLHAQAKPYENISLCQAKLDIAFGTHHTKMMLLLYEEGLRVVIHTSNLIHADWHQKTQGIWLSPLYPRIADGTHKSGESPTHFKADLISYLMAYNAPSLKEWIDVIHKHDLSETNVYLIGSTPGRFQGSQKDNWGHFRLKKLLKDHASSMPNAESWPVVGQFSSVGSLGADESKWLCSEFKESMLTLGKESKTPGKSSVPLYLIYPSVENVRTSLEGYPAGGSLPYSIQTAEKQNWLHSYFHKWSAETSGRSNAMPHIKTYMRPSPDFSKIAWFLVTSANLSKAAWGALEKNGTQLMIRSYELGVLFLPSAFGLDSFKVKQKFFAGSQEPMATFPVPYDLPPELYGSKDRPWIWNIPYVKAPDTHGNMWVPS
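AlphaScreen read-out: signal falls as enzyme removes the 3' tyrosine-FITC from a 5'-biotinylated DNA oligo (15 nM, 5 min, RT). Enzyme was E. coli-made recombinant Tdp1 at 1 nM, exposed to compound for 15 min beforehand; beads 10 ug/ml, 10 min.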
DT40 TDP1 no CPT = qHTS for Inhibitors of human tyrosyl-DNA phosphodiesterase 1 (TDP1): qHTS in cells in absence of CPT; 15% of 420,000 active; Potency, µM (highest dose often 46.2 µM), without a hit: top-dose activity change, negative = growth inhibition, actives largely listed as inhibitors; AID 686978, 2013; DT40 Tdp1-/- hTDP1 cells, no CPT, ATP luminescence, 48 h; note: potency is the fitted concentration of half-maximal effect; % is set by controls: 0 for no effect and ±100 for the full control effect; nearly all actives have a fitted effect of over 55% in size
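Seeded 400 DT40-hTDP1 cells/well (vehicle DMSO, no 20 nM CPT); pinned compounds; ≥48 hr at 37 °C; CellTiter-Glo luminescence as viability measure.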
Starred values were filed as active, the others as inactive; ? = inconclusive; . = not tested or not shown; ! = not confirmed by another sample; [ ] = another dose, or the depositor's remark. Unless noted, calls come from the whole dose curve; as a rule, active = well fitted curve in the direction sought with a large enough effect; inconclusive = small, poorly fitted or top-dose-only effect, or another doubt; inactive = no such curve, though single readings can be large; an effect the other way counts as inactive or inconclusive.

SMILES	HepG2 viability	IL1B secr inh	TGFb SMAD3 inh	TDP1 cell CPT	TDP1 inh	DT40 TDP1 no CPT
Nc1cc(Cc2ccccc2)ccc1O	-3%	-25	-16%	23µM*	.	?
COc1ccc(NC(=O)c2oc3ccccc3c2NC(=O)c2ccco2)c(OC)c1	3%	8	-10%	6.3µM*	0%	?
Cc1c2ccccc2cc[n+]1C	2%	.	-14%	-6%	.	-16%
CCOC(=O)C1=C(C)NC(C)=C(C(=O)OCC)C1c1cn(-c2ccccc2)nc1-c1ccco1	-20%	-18	9%	-18%	7%	?
O=C(Nc1ccc(N2CCOCC2)cc1Cl)C1CCN(C(=O)OCc2ccccc2)CC1	-16%	0	-19%	?	3%	16µM*
CCC(C)Sc1cccc(-c2nc3ccc(C)cn3c2NCc2ccccc2)c1 (centres undefined)	11µM*	-104*!	10µM*	16µM*	-11%	21µM*
OC(c1cccc(Cl)c1)c1nccc2ccccc12 (centres undefined)	0%	0	-4%	-23%	.	-9%
Cc1ccc(C)c(NC(=O)CSc2cn(CC(=O)N3CCCCC3)c3ccccc23)c1	-9%	.	0%	?	-3%	?
Cc1csc(NC(=O)c2cc3c(C)nn(Cc4ccccc4Cl)c3s2)n1	-5%	6	8%	?	2%	16µM*
Cc1cc(C)c2nc(/N=C(\N)NC(=O)c3ccccc3)nc(C)c2c1	12%	-27	-1%	-24%	.	16µM*
Cc1cc(C)cc(C(=O)NC(=S)Nc2ccc3c(c2)OCCO3)c1	-7%	-16	3%	16µM*	8%	?
Cc1cc(C(=O)CSc2nn3c(=O)c(C(C)(C)C)nnc3s2)c(C)n1-c1ccc(F)cc1	-6%	8	-26%	16µM*	12%	?
CCc1ccc(NC(=O)CN2C(=O)C(c3ccc(Cl)cc3)=NC23CCCCC3)cc1	-14%	.	.	?	0%	?
NC(=S)NN=Cc1nccc2c(C(F)(F)C(F)(F)C(F)(F)F)cccc12	-37%	117	1.4µM*	0.016µM*	.	0.52µM*
N#CCCN(Cc1ccccc1)C(=S)NC(=O)c1ccccc1	0%	27	-25%	9.2µM*	5%	9.2µM*
CN1C(=O)S/C(=C\c2ccc(-n3cncn3)cc2)C1=O	-45%	-9	2%	2%	.	?
O=C(Nc1cccnc1Oc1ccc(Cl)cc1)c1cccc2ccccc12	11%	-57*	-7%	-10%	0%	?
O=C(C1CCN(S(=O)(=O)c2cccs2)CC1)N1CCN(c2ccccc2F)CC1	-32%	.	?	-11%	5%	?
NC(=O)c1ccc(NC(=O)Cc2cccs2)cc1	2%	6	4%	-13%	0%	-3%
Cc1cc(C(=O)N2CCN(c3ccc(C(F)(F)F)cn3)CC2)c(C)o1	-5%	-12	-18%	?	3%	10µM*
Cc1ccc2c(c1)c1c3n2CCN(C(=O)CN2CCN(C)CC2)C3CCC1 (centres undefined)	-93%	-22	?	?	10%	16µM*

Screens: PubChem, National Center for Advancing Translational Sciences (NCATS)
